Where two headings read alike, the source gives them in different places.

Here are results for six compounds from PMC11062922 (Nature Chemical Biology, 2023).

What all share (design): species or system human, MV4-11 + K-562 + COLO205 + SK-N-BE2 + OVCAR-8
The subject of one assay is CDC42BPB. Particulars: read-out: apparent Kd, n = 1.
For another assay, the system named is CIT. Particulars: read-out: apparent Kd; compound concentrations: 100 nM and 1000 nM (sheet 'Samples'), CATDS: 0.106368492262706; n = 1.
The test system of the next assay is CLK1. Particulars: read-out: apparent Kd; compound concentrations: 100 nM and 1000 nM (sheet 'Samples'), CATDS: 0.214527954353402; n = 1.
The next assay concerns CLK4. Particulars: read-out: apparent Kd; compound concentrations: 100 nM and 1000 nM (sheet 'Samples'), CATDS: 0.24205596503661; n = 1.
A further assay deals with MARK3. Particulars: read-out: apparent Kd; compound concentrations: 100 nM and 1000 nM (sheet 'Samples'), CATDS: 9.9321002689151103E-2; n = 1.
Another assay deals with MELK. Conditions: read-out: apparent Kd; compound concentrations: 100 nM and 1000 nM (sheet 'Samples'), CATDS: 9.4221597644958896E-2; n = 1.
In a further assay the test system is PHKG2. Particulars: read-out: apparent Kd; compound concentrations: 100 nM and 1000 nM (sheet 'Samples'), CATDS: 0.61617859145014098; n = 1.
The subject of a further assay is PKN1. Particulars: read-out: apparent Kd; compound concentrations:100 nM and 1000 nM (sheet 'Samples'); n = 1.
Another assay relates to PRKACA. Conditions: read-out: apparent Kd; compound concentrations:100 nM and 1000 nM (sheet 'Samples'); n = 1.
Another assay relates to PRKACB. Conditions: read-out: apparent Kd; compound concentrations:100 nM and 1000 nM (sheet 'Samples'); n = 1.
The subject of a further assay is PRKG1. Particulars: read-out: apparent Kd; compound concentrations:100 nM and 1000 nM (sheet 'Samples'); n = 1.
The test system of a further assay is PRKX;PRKY. Particulars: read-out: apparent Kd; compound concentrations:100 nM and 1000 nM (sheet 'Samples'); n = 1.
A further assay relates to ROCK1. Conditions: read-out: apparent Kd, n = 1.
In the next assay the test system is ROCK2. Conditions: read-out: apparent Kd, n = 1.
In another assay the test system is RPS6KB1. Particulars: read-out: apparent Kd; compound concentrations:100 nM and 1000 nM (sheet 'Samples'); n = 1.
Another assay concerns CDC42BPG. Particulars: read-out: apparent Kd, n = 1.
In a further assay the test system is IRAK3. Conditions: read-out: apparent Kd; compound concentrations:100 nM and 1000 nM (sheet 'Samples'); n = 1.
The subject of another assay is MAPK14. Particulars: read-out: apparent Kd, n = 1.
The test system of the next assay is PIK3CA. Particulars: read-out: apparent Kd; compound concentrations:100 nM and 1000 nM (sheet 'Samples'); n = 1.
The test system of the next assay is PIK3CD. Conditions: read-out: apparent Kd; compound concentrations:100 nM and 1000 nM (sheet 'Samples'); n = 1.
The subject of the next assay is PIM1. Conditions: read-out: apparent Kd; compound concentrations:100 nM and 1000 nM (sheet 'Samples'); n = 1.
Another assay concerns STK16. Particulars: read-out: apparent Kd; compound concentrations:100 nM and 1000 nM (sheet 'Samples'); n = 1.
The test system of a further assay is PRKX. Particulars: read-out: apparent Kd; compound concentrations: 100 nM and 1000 nM (sheet 'Samples'), CATDS: 0.17762279557226701; n = 1.
Another assay relates to MAPK11. Conditions: read-out: apparent Kd; compound concentrations: 100 nM and 1000 nM (sheet 'Samples'), CATDS: 0.59050582210334401; n = 1.
The test system of a further assay is MAPKAPK2. Particulars: read-out: apparent Kd; compound concentrations: 100 nM and 1000 nM (sheet 'Samples'), CATDS: 0.33085096444850498; n = 1.
A further assay deals with CAMK4. Conditions: read-out: apparent Kd; compound concentrations: 100 nM and 1000 nM (sheet 'Samples'), CATDS: 0.39593568375035498; n = 1.
Setting [1] is: compound concentrations:100 nM and 1000 nM (sheet 'Samples').

On to `FC1=CC(C3=NC2=CC(OC)=C(OC)C=C2C(N[C@H]4[C@H]([C@](C)(O)C)CNC4)=N3)=C(O)C=C1.Cl.Cl` [CCT241533], for which the potency estimated from few doses was 1.01 µM in the assay with CDC42BPB (compound concentrations: 100 nM and 1000 nM (sheet 'Samples'), CATDS: 0.117626319285852); 1.49 µM in the assay on CIT; 0.163 µM in the assay on CLK1; 0.121 µM with CLK4; 2.01 µM in the assay with MARK3; 2.59 µM in the assay on MELK. In addition, the potency estimated from few doses in the assay on PHKG2 was 0.0208 µM.

Regarding `Cl.Cl.NC[C@H](Cc1ccc(C(F)(F)F)cc1)NC(=O)c1cc(Br)c(-c2ccnc3[nH]ccc23)s1.NC[C@H](Cc1ccc(C(F)(F)F)cc1)NC(=O)c1cc(Br)c(-c2ccnc3[nH]ccc23)s1` [GSK1487252A], the potency estimated from few doses was 2.46 µM with CDC42BPB (setting [1]); 2.08 µM with PKN1; 0.0205 µM in the assay with PRKACA; 0.0606 µM in the assay with PRKACB; 0.0302 µM in the assay on PRKG1; 0.593 µM in the assay with PRKX;PRKY. Besides, the potency estimated from few doses is 0.217 µM in the assay with ROCK1 (setting [1]), 0.18 µM with ROCK2 (setting [1]) and 0.461 µM with RPS6KB1.

Regarding `O=C(Nc1n[nH]c2nc(-c3ccccc3)c(Br)cc12)C1CC1` [SB-708998], the potency estimated from few doses in the assay with CDC42BPG (setting [1]) was 1.88 µM; in the assay with IRAK3 it was 1.41 µM; in the assay with MAPK14 (setting [1]), 1.64 µM; with PIK3CA, 0.245 µM; in the assay with PIK3CD, 0.187 µM; in the assay on PIM1, 1.28 µM. Besides, the potency estimated from few doses in the assay with STK16 is 1.89 µM.

`CC1=C(C(=O)Nc2cc(Cl)c3[nH]ncc3c2)C(c2ccc(C(F)(F)F)cc2)CC(=O)N1` (stereo not drawn) [GSK466317A]: the potency estimated from few doses with CDC42BPB (compound concentrations: 100 nM and 1000 nM (sheet 'Samples'), CATDS: 0.18288519935085101) is 1.94 µM; with PRKX it was 2.18 µM; in the assay with ROCK1 (compound concentrations: 100 nM and 1000 nM (sheet 'Samples'), CATDS: 0.39431900573288498), 0.277 µM; in the assay with ROCK2 (compound concentrations: 100 nM and 1000 nM (sheet 'Samples'), CATDS: 0.422625118244225), 0.246 µM.

Turning to `Nc1c(C(=O)c2cccc(-c3ccc[n+]([O-])c3)c2)cnn1-c1ccc(F)cc1F` [RO1166259-000], the potency estimated from few doses with CDC42BPG (compound concentrations: 100 nM and 1000 nM (sheet 'Samples'), CATDS: 0.14684216194917399) was 1.41 µM; in the assay with MAPK11 it was 0.0102 µM; in the assay on MAPK14 (compound concentrations: 100 nM and 1000 nM (sheet 'Samples'), CATDS: 0.223513912329704), 0.1 µM; in the assay on MAPKAPK2 it was 0.0312 µM.

Turning to `C/C(=C1/SC(NCc2cccs2)=NC1=O)c1ccc2ncccc2c1` [RO4607009-000], the potency estimated from few doses in the assay on CAMK4 was 2.26 µM; in the assay on CDC42BPG (compound concentrations: 100 nM and 1000 nM (sheet 'Samples'), CATDS: 0.67827085462466996), 0.701 µM.
